# Measured values as given in PubChem BioAssay (NCI).
# This is part of a sample that, as a whole, favours compounds with a hit. Of some 79,000 tested, about 15% had one in any assay. Values without a mark were called inactive. Active and inactive are the calls of the source. Cut-off read from the data, not from the text of the source: active = growth inhibition above about 70%; inactive = the rest.
# Key:
# [1] = NCI Yeast Anticancer Drug Screen. Data for the rad52 strain (AID 147);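 note: 0% = growth of vehicle-treated control cultures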; settings: S. cerevisiae rad52 mutant growth inhibition, active compounds read high
# Method in brief: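 The repair-mutant yeast strain was incubated with compounds, then growth was read and inhibition derived relative to vehicle.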
# [2] = NCI Yeast Anticancer Drug Screen. Data for the wt1 strain (AID 149);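 note: 0% = growth of vehicle-treated wt1 cultures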; settings: S. cerevisiae wt1 strain (SPY 50644) growth inhibition, active compounds read high
# Method in brief: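 Growth inhibition read against vehicle controls after compound exposure of the wt1 yeast strain.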
# [3] = NCI Yeast Anticancer Drug Screen. Data for the rad50EPP+ strain (AID 151);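 note: 0% = growth of vehicle-treated control cultures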; settings: S. cerevisiae rad50 mutant strain, active compounds read high
# Method in brief: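 Vehicle-normalised growth inhibition; rad50EPP+ yeast strain, altered in DNA damage repair, compound-treated.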
# [4] = NCI Yeast Anticancer Drug Screen. Data for the mgt1 strain (AID 153); settings: S. cerevisiae mgt1 mutant growth inhibition, active compounds read high
# Method in brief: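 Vehicle-normalized growth inhibition is determined in mgt1 yeast, a strain selected for a defined alteration in DNA repair or cell cycle control.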
# [5] = NCI Yeast Anticancer Drug Screen. Data for the mec2-1 strain (AID 157); settings: S. cerevisiae mec2-1 strain, active compounds read high
# Method in brief: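 Mutant yeast (mec2-1) grown with compound; growth inhibition relative to vehicle control reported.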
# [6] = NCI Yeast Anticancer Drug Screen. Data for the rad14 strain (AID 159);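 note: 0% = growth of vehicle-treated control cultures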; settings: S. cerevisiae rad14 strain growth inhibition, active compounds read high
# Method in brief: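 Growth inhibition vs vehicle controls; genetically altered yeast strain (DNA damage repair defect) treated with test compounds.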
# [7] = NCI Yeast Anticancer Drug Screen. Data for the sgs1 mgt1 strain (AID 161);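 note: 0% = growth of cultures given vehicle only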; settings: S. cerevisiae sgs1 mgt1 strain, active compounds read high
# Method in brief: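 Compounds are added to genetically altered yeast, and growth is compared with cultures given vehicle alone to give percent inhibition.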
# [8] = NCI Yeast Anticancer Drug Screen. Data for the CLN2oe strain (AID 163);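 note: 0% = growth of vehicle-only control cultures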; settings: S. cerevisiae CLN2oe strain, active compounds read high
# Method in brief: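 Compounds are applied to yeast harbouring a defined cell-cycle control change; reduced growth compared with vehicle-treated controls gives the value.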
# [9] = NCI Yeast Anticancer Drug Screen. Data for the cln2 rad14 strain (AID 165);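 note: 0% = growth equal to vehicle treated cultures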; settings: S. cerevisiae cln2 rad14 strain, active compounds read high
# Method in brief: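 Readout is yeast growth inhibition versus vehicle-treated controls, using a strain with cln2 and rad14 alterations exposed to compound.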
# [10] = NCI Yeast Anticancer Drug Screen. Data for the bub3 strain (AID 167); settings: S. cerevisiae bub3 mutant strain, active compounds read high
# Method in brief: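 Readout: yeast growth inhibition, expressed relative to vehicle-only wells. The test organism is a mutant strain from a panel with lesions in DNA repair or checkpoint genes.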
# [11] = NCI Yeast Anticancer Drug Screen. Data for the wt2 strain (AID 169);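 note: 0% = growth of vehicle-treated yeast cultures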; settings: S. cerevisiae wt2 strain growth inhibition, active compounds read high
# Method in brief: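 Against vehicle-treated controls, the growth of yeast exposed to each compound was compared, and the inhibition was recorded.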
# [12] = NCI Yeast Anticancer Drug Screen. Data for the mlh1 strain (AID 171);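 note: 0% = growth of vehicle-treated control cultures of the same strain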; settings: S. cerevisiae mlh1 strain growth inhibition, active compounds read high
# Method in brief: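 Measured: yeast growth. Reference: vehicle-treated controls. Organism: strain with a defined alteration affecting DNA damage repair or cell cycle control, treated with compound.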
# [13] = NCI Yeast Anticancer Drug Screen. Data for the sgs1 strain (AID 173);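 note: 0% = growth of vehicle-only control cultures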; settings: S. cerevisiae sgs1 mutant, active compounds read high
# Method in brief: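 Each compound was added to cultures of the altered yeast strain. Growth was recorded, and inhibition was derived by comparison with vehicle controls.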
# [14] = NCI Yeast Anticancer Drug Screen. Data for the mlh1 rad18 strain (AID 175); settings: S. cerevisiae mlh1 rad18 strain growth inhibition, active compounds read high
# Method in brief: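 Genetically defined yeast (DNA repair-deficient) exposed to compounds; growth inhibition determined relative to vehicle.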
# [15] = NCI Yeast Anticancer Drug Screen. Data for the rad50 strain (AID 155);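 note: 0% = growth of vehicle-only cultures of the same strain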; settings: S. cerevisiae rad50 strain growth inhibition, active compounds read high
# Method in brief: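 Readout: growth inhibition relative to vehicle-treated cultures. Compound exposure was carried out in a genetically defined yeast strain deficient in DNA damage repair.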
# [16] = NCI Yeast Anticancer Drug Screen. Data for the rad18 strain (AID 177); settings: S. cerevisiae rad18 mutant growth inhibition, active compounds read high
# Method in brief: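 Vehicle-treated cultures served as the baseline for scoring compound-induced growth inhibition in DNA-repair-mutant yeast.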
# [17] = at 5.0 µM (retest, dose inferred, filed as 0.5)
# [18] = at 50.0 µM (retest, dose inferred, filed as 5.0)
compound,measurement,setting,value
Clc1c(Cl)c(Cl)c2n[nH]nc2c1Cl,growth inhibition,[1]; at 1.2 µM,-30%
same,growth inhibition,[1]; at 3.7 µM,-11%
same,growth inhibition,[1]; at 11.0 µM,-20%
same,growth inhibition,[1]; at 33.0 µM,-12%
same,growth inhibition,[1]; at 100.0 µM,65%
same,growth inhibition,[2]; at 1.2 µM,-23%
same,growth inhibition,[2]; at 3.7 µM,-16%
same,growth inhibition,[2]; at 11.0 µM,-9%
same,growth inhibition,[2]; at 33.0 µM,14%
same,growth inhibition,[2]; at 100.0 µM,87% (active)
same,growth inhibition,[3]; at 1.2 µM,-62%
same,growth inhibition,[3]; at 3.7 µM,-51%
same,growth inhibition,[3]; at 11.0 µM,-28%
same,growth inhibition,[3]; at 33.0 µM,18%
same,growth inhibition,[3]; at 100.0 µM,20%
same,growth inhibition,[4]; at 1.2 µM,-23%
same,growth inhibition,[4]; at 3.7 µM,-12%
same,growth inhibition,[4]; at 11.0 µM,-5%
same,growth inhibition,[4]; at 33.0 µM,6%
same,growth inhibition,[4]; at 100.0 µM,86% (active)
same,growth inhibition,[5]; at 1.2 µM,-6%
same,growth inhibition,[5]; at 3.7 µM,-20%
same,growth inhibition,[5]; [17],100% (active)
same,growth inhibition,[5]; at 11.0 µM,-21%
same,growth inhibition,[5]; at 33.0 µM,9%
same,growth inhibition,[5]; [18],100% (active)
same,growth inhibition,[5]; at 50.0 µM,54.8%
same,growth inhibition,[5]; at 100.0 µM,82% (active)
same,growth inhibition,[6]; at 1.2 µM,-9%
same,growth inhibition,[6]; at 3.7 µM,-19%
same,growth inhibition,[6]; at 11.0 µM,-9%
same,growth inhibition,[6]; at 33.0 µM,11%
same,growth inhibition,[6]; at 100.0 µM,94% (active)
same,growth inhibition,[7]; [17],-17%
same,growth inhibition,[7]; [18],78% (active)
same,growth inhibition,[8]; at 1.2 µM,-7%
same,growth inhibition,[8]; at 3.7 µM,-10%
same,growth inhibition,[8]; at 11.0 µM,1%
same,growth inhibition,[8]; at 33.0 µM,21%
same,growth inhibition,[8]; at 100.0 µM,76% (active)
same,growth inhibition,[9]; [17],57%
same,growth inhibition,[9]; [18],57%
same,growth inhibition,[10]; at 1.2 µM,-21%
same,growth inhibition,[10]; at 3.7 µM,-18%
same,growth inhibition,[10]; [17],-11%
same,growth inhibition,[10]; at 11.0 µM,-10%
same,growth inhibition,[10]; at 33.0 µM,15%
same,growth inhibition,[10]; [18],73% (active)
same,growth inhibition,[10]; at 100.0 µM,87% (active)
same,growth inhibition,[11]; at 1.2 µM,-24%
same,growth inhibition,[11]; at 3.7 µM,-18%
same,growth inhibition,[11]; at 11.0 µM,-7%
same,growth inhibition,[11]; at 33.0 µM,-3%
same,growth inhibition,[11]; at 100.0 µM,94% (active)
same,growth inhibition,[12]; at 1.2 µM,-59%
same,growth inhibition,[12]; at 3.7 µM,-52%
same,growth inhibition,[12]; at 11.0 µM,-33%
same,growth inhibition,[12]; at 33.0 µM,14%
same,growth inhibition,[12]; at 100.0 µM,75% (active)
same,growth inhibition,[13]; at 1.2 µM,-40%
same,growth inhibition,[13]; at 3.7 µM,-26%
same,growth inhibition,[13]; at 11.0 µM,-12%
same,growth inhibition,[13]; at 33.0 µM,30%
same,growth inhibition,[13]; at 100.0 µM,91% (active)
same,growth inhibition,[14]; [17],100% (active)
same,growth inhibition,[14]; [18],100% (active)
same,growth inhibition,[14]; at 50.0 µM,37.5%
CC1=CCC(C(C)(C)c2ccc(O)cc2)CC1 (configuration not stated),growth inhibition,[1]; at 1.2 µM,4%
same,growth inhibition,[1]; at 3.7 µM,-12%
same,growth inhibition,[1]; at 11.0 µM,-11%
same,growth inhibition,[1]; at 33.0 µM,96% (active)
same,growth inhibition,[1]; at 100.0 µM,97% (active)
same,growth inhibition,[2]; at 1.2 µM,-16%
same,growth inhibition,[2]; at 3.7 µM,-18%
same,growth inhibition,[2]; at 11.0 µM,-39%
same,growth inhibition,[2]; at 33.0 µM,97% (active)
same,growth inhibition,[2]; at 100.0 µM,98% (active)
same,growth inhibition,[3]; at 1.2 µM,-10%
same,growth inhibition,[3]; at 3.7 µM,-4%
same,growth inhibition,[3]; at 11.0 µM,-25%
same,growth inhibition,[3]; at 33.0 µM,27%
same,growth inhibition,[3]; at 100.0 µM,78% (active)
same,growth inhibition,[4]; at 1.2 µM,35%
same,growth inhibition,[4]; at 3.7 µM,10%
same,growth inhibition,[4]; at 11.0 µM,-23%
same,growth inhibition,[4]; at 33.0 µM,97% (active)
same,growth inhibition,[4]; at 100.0 µM,97% (active)
same,growth inhibition,[15]; at 1.2 µM,-6%
same,growth inhibition,[15]; at 3.7 µM,-8%
same,growth inhibition,[15]; [17],35%
same,growth inhibition,[15]; at 11.0 µM,-26%
same,growth inhibition,[15]; at 33.0 µM,96% (active)
same,growth inhibition,[15]; [18],65%
same,growth inhibition,[15]; at 50.0 µM,91.8% (active)
same,growth inhibition,[15]; at 100.0 µM,97% (active)
same,growth inhibition,[5]; at 1.2 µM,-20%
same,growth inhibition,[5]; at 3.7 µM,-19%
same,growth inhibition,[5]; [17],52%
same,growth inhibition,[5]; at 11.0 µM,-40%
same,growth inhibition,[5]; at 33.0 µM,93% (active)
same,growth inhibition,[5]; [18],73% (active)
same,growth inhibition,[5]; at 50.0 µM,93.5% (active)
same,growth inhibition,[5]; at 100.0 µM,98% (active)
same,growth inhibition,[6]; at 1.2 µM,-8%
same,growth inhibition,[6]; at 3.7 µM,-18%
same,growth inhibition,[6]; at 11.0 µM,-39%
same,growth inhibition,[6]; at 33.0 µM,97% (active)
same,growth inhibition,[6]; at 100.0 µM,98% (active)
same,growth inhibition,[7]; [17],7%
same,growth inhibition,[7]; [18],97% (active)
same,growth inhibition,[8]; at 1.2 µM,15%
same,growth inhibition,[8]; at 3.7 µM,19%
same,growth inhibition,[8]; at 11.0 µM,-17%
same,growth inhibition,[8]; at 33.0 µM,97% (active)
same,growth inhibition,[8]; at 100.0 µM,97% (active)
same,growth inhibition,[9]; [17],37%
same,growth inhibition,[9]; [18],98% (active)
same,growth inhibition,[10]; at 1.2 µM,7%
same,growth inhibition,[10]; at 3.7 µM,4%
same,growth inhibition,[10]; [17],39%
same,growth inhibition,[10]; at 11.0 µM,-4%
same,growth inhibition,[10]; at 33.0 µM,96% (active)
same,growth inhibition,[10]; [18],97% (active)
same,growth inhibition,[10]; at 100.0 µM,97% (active)
same,growth inhibition,[11]; at 1.2 µM,-41%
same,growth inhibition,[11]; at 3.7 µM,-24%
same,growth inhibition,[11]; at 11.0 µM,-44%
same,growth inhibition,[11]; at 33.0 µM,93% (active)
same,growth inhibition,[11]; at 100.0 µM,97% (active)
same,growth inhibition,[13]; at 1.2 µM,2%
same,growth inhibition,[13]; at 3.7 µM,-17%
same,growth inhibition,[13]; at 11.0 µM,-28%
same,growth inhibition,[13]; at 33.0 µM,96% (active)
same,growth inhibition,[13]; at 100.0 µM,97% (active)
same,growth inhibition,[14]; [17],32%
same,growth inhibition,[14]; [18],63%
same,growth inhibition,[14]; at 50.0 µM,91.8% (active)
same,growth inhibition,[16]; at 1.2 µM,-6%
same,growth inhibition,[16]; at 3.7 µM,-7%
same,growth inhibition,[16]; at 11.0 µM,-5%
same,growth inhibition,[16]; at 33.0 µM,96% (active)
same,growth inhibition,[16]; at 100.0 µM,97% (active)
